ELG1 repair inh: blocks ELG1-dependent DNA repair in HEK293T cells; HEK293T ELG1-luciferase reporter, luminescence, 16 h; DNA damage induced by 5-fluorouridine; Potency, µM (doses to about 46.1 µM), for the others: at the highest dose activity change, negative = inhibition, most hits filed as inhibitors; 330,000 compounds, 2.3% hits; also: potency is read from the fitted curve at half-maximal effect; nearly all actives have a fitted effect of over 55% in size
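Step one: seed 2,000 cells per well. Step two: pin-transfer compound or DMSO alongside 5-fluorouridine. Step three: incubate 16 hr, 37 °C, 5% CO2. Step four: add ONE-Glo, wait 30 min, read luminescence.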
HT1080 IDH1KD tx: toxicity to HT-1080 IDH1 knockdown cells (counter line); 360,000 compounds, 2% hits; HT-1080 IDH1 knockdown viability, ATP luminescence, 48 h; Potency, µM (top dose mostly 46.1 µM), for inactives: top-dose activity, negative = toxicity, hits mostly cytotoxic; AID 686971;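 also: potency is read from the fitted curve at half-maximal effect; 0% = DMSO wells and -100% = cell-free medium wells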
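HT-1080-IDH1KD cells (IDH1 knocked down), 750/well in RPMI with 5% FBS, treated with compound 48 h at 37 degrees C. Viability by CellTiter-Glo luminescence, normalised to DMSO and no-cell wells; concentration-response curves classed.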
DT40 TDP1 no CPT: qHTS for Inhibitors of human tyrosyl-DNA phosphodiesterase 1 (TDP1): qHTS in cells in absence of CPT | DT40 Tdp1-/- hTDP1 cells, no CPT, ATP luminescence, 48 h | Potency, µM (doses to about 46.2 µM), inactives show at the highest dose activity change, negative = growth inhibition, most hits filed as inhibitors | AID 686978, 2013 | 420,000 compounds, 15% hits; also: potency is read from the fitted curve at half-maximal effect; nearly all actives have a fitted effect of over 55% in size
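Stably hTDP1-transfected Tdp1-null chicken DT40 cells were treated with library compounds minus camptothecin and grown for at least 48 hr at 37 °C, after which cellular ATP was quantified by luminescence.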
TDP1 cell CPT: DT40-hTDP1 cell growth loss with CPT; chicken DT40 Tdp1-/-;hTDP1 cells + 20 nM CPT, ATP luminescence, 48 h; Potency, µM (doses to about 46.2 µM), for the others: at the top dose activity change, negative = growth inhibition, actives largely listed as inhibitors; 420,000 compounds, 12% hits; AID 686979; also: potency is read from the fitted curve at half-maximal effect; nearly all actives have a fitted effect of over 55% in size
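Chicken DT40 Tdp1-/- cells stably complemented with human TDP1 were seeded at 400 cells/well in medium containing 20 nM camptothecin, exposed to pin-transferred compounds, and grown at 37 °C for at least 48 hr. Viability was read as ATP luminescence.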
IL-1B inflam inh: inhibitors of inflammasome signaling (IL-1 beta secretion) | THP-1 LPS/ATP IL-1B secretion, AlphaLISA, 16 h; hits give low values | activity change, % at 57.5 µM | 360,000 compounds, 4.7% hits; in the data active = activity change below about -50%; inconclusive = mostly about -30% to -49%
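Secreted IL-1B measured by AlphaLISA bead assay after 16 h compound exposure of THP-1 cells; compounds (final up to 57.5 uM) added 1 h before LPS (250 ng/mL) and ATP (1.25 mM) stimulation; lower signal means less secretion.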
HT1080-NT tox: kills 2HG-producing HT-1080-NT fibrosarcoma cells. Potency, µM (top dose mostly 46.1 µM), for the others: top-dose activity, negative = less viability, hits mostly cytotoxic. AID 686970. 360,000 compounds, 1.6% hits. HT-1080-NT fibrosarcoma viability, CellTiter-Glo ATP luminescence, 48 h;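 also: NT is the 2HG producing partner of a matched IDH1 knockdown line; potency is read from the fitted curve at half-maximal effect; 0% = DMSO-treated cells and -100% = media-only wells without cells; nearly all actives have a fitted effect of over 55% in size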
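A 48-hour cytotoxicity screen used HT-1080-NT cells plated 2 hours before compound delivery. ATP-based CellTiter-Glo luminescence measured viability, normalized to DMSO and no-cell controls.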
Numbers without * were called inactive; ? = inconclusive; . = not tested or not shown; [ ] = another dose, or the depositor's remark. Compounds with a hit are over-represented: about 19% of the library has one in this group of screens. Unless noted, calls follow the shape of the dose curve; as a rule, active = well fitted curve in the direction sought with a large enough effect; inconclusive = small, poorly fitted or top-dose-only effect, or another doubt; inactive = no such curve, though single readings can be large; an effect the other way counts as inactive or inconclusive. Unless noted, % is scaled to controls: 0 for no effect and ±100 for the full control effect.

SMILES | ELG1 repair inh | HT1080 IDH1KD tx | DT40 TDP1 no CPT | TDP1 cell CPT | IL-1B inflam inh | HT1080-NT tox
FC(F)Oc1ccc(NC(=S)NCc2ccccc2)cc1Cl | 0.0% | ? | ? | 15.8µM* | -88.7* | ?
CC(C)c1cccc(C(C)C)c1NC(=O)CN(C)C1CCS(=O)(=O)C1 (stereo unspecified) | 8.4% | 6.6% | 0.4% | -11.7% | 0.0 | -12.9%
CCOc1ccc(-n2c(-c3ccc(Cl)cc3)c[n+]3c2SCC3)cc1 | ? | 23.1µM* | 2.06µM* | 1.84µM* | -86.0* | -10.3%
O=[N+]([O-])c1ccc(NN=Cc2ccc(O)cc2O)nc1 | . | 3.26µM* | 5.8µM* | 3.26µM* | 87.9 | ?
CCCCn1nnnc1C(c1cc2ccccc2o1)N1CCN(c2ccncc2)CC1 (stereo unspecified) | . | ? | 23.1µM* | 20.6µM* | -60.8* | ?
COC(=O)C1=CN(Cc2ccc(OC)cc2)C=C(C(=O)OC)C1c1ccsc1 | ? | -21.0% | ? | 20.6µM* | -27.7 | -5.8%
CCC(C)NC(=O)CCC(=O)Nc1ccc2nc(N3CC(C)CC(C)C3)cc(C)c2c1 (stereo unspecified) | -13.5% | -7.8% | 16.4µM* | -16.6% | -58.7* | 0.0%
Cc1csc(SC(C)C(=O)NCC2CCCO2)n1 (stereo unspecified) | 23.4% | 5.2% | 3.3% | 0.9% | 14.5 | -8.5%
CCN(CCCNC(=O)CCc1nc(-c2ccc(OC)cc2)no1)c1cccc(C)c1 | 18.4µM* | -23.1% | -75.6% | ? | -22.4 | ?
O=C(c1cc(-c2ccccc2)on1)N1CCOc2ccc(CN3CCN(c4ccccn4)CC3)cc2C1 | . | . | 0.7% | 8.4%[9.04 µM] | . | .
COc1cc(NC(=O)CSc2ccc(-c3sc(C)nc3C)nn2)cc(OC)c1 | . | . | 18.4µM* | 20.6µM* | . | .
O=[N+]([O-])c1ccc(S(=O)(=O)NCC(c2cccnc2)N2CCOCC2)cc1 (stereo unspecified) | 3.4% | 0.1% | -16.5% | -1.1% | -1.7 | 13.5%
COc1ccc(S(=O)(=O)NCCS(=O)(=O)N2CCN(c3ccccc3)CC2)cc1C | . | . | 23.1µM* | 18.4µM* | . | .
CN(C(=O)C1CCN(S(=O)(=O)c2cccs2)CC1)c1ccccc1 | -7.3% | 4.7% | 16.4µM* | ? | 6.1 | -3.0%
COc1ccccc1N1CCN(C(c2cccs2)C(C)NC(=O)C(=O)N2CCCCC2)CC1 (stereo unspecified) | ? | 11.1% | 1.3% | -29.2% | 0.8 | 5.0%
O=[N+]([O-])c1ccc(NN=Cc2ccccc2)nc1 | . | 10.0% | -1.8% | -3.8% | -7.0 | 12.8%
Cc1ccc(CSCCNS(C)(=O)=O)cc1 | 0.0% | 12.6% | -19.7% | -7.7% | -3.6 | 5.4%
Cc1cc(OCc2nc(N)nc(N)c2-c2ccc(Cl)c(Cl)c2)ccc1[N+](=O)[O-] | . | 0.82µM* | 0.13µM* | 0.581µM* | -52.6* | ?
Cc1cccn2c(=O)c3cc(S(=O)(=O)c4ccccc4)c(=N)n(Cc4cccnc4)c3nc12 | ? | 1.0% | 23.1µM* | -28.2% | 2.8 | -8.9%
Cn1c(=O)oc2cc(S(=O)(=O)NCc3ccc(F)cc3)ccc21 | 20.6% | 4.0% | -1.8% | -17.4% | 6.0 | 0.9%
CCC(c1nnnn1-c1c(C)cccc1C)N1CCCN(Cc2ccc(F)cc2)CC1 (stereo unspecified) | . | ? | 16.4µM* | ? | -1.0 | ?
CCCN(C(=O)Cn1nc(Cc2cccnc2)c2ccccc2c1=O)c1ccc(C(C)C)cc1 | . | . | 25.9µM* | 23.1µM* | . | .
CC(=O)Oc1ccc(C#C/C=C2\c3ccccc3C(=O)N2c2ccccc2)cc1 | 27.0% | -28.5% | 20.6µM* | 23.1µM* | -99.6* | -22.3%
Cc1ccc(C(=O)C(C(=O)/C=C/c2ccccc2)=C2SCCCS2)cc1 | 18.4µM* | 10.3µM* | 4.61µM* | 5.8µM* | -111.4* | 11.6µM*
CSc1ccccc1C(=O)C1CCCN(C(=O)NC(C)C)C1 (stereo unspecified) | 11.6% | 0.4% | -23.1% | -24.9% | 13.1 | 12.9%
SMILES | ELG1 repair inh | HT1080 IDH1KD tx | DT40 TDP1 no CPT | TDP1 cell CPT | IL-1B inflam inh | HT1080-NT tox
COc1ccc(CNC(=O)CN2CCN(S(=O)(=O)c3ccccc3)CC2)cc1 | 0.9% | 1.2% | -21.5% | -24.9% | 6.4 | 5.0%
CCOc1ccc(NC(=O)Cn2cc(C(=O)c3ccc(C)c(C)c3)c(=O)c3cc4c(cc32)OCCO4)cc1 | . | . | -17.3% | -10.2% | . | .
COc1ccc(NC(=O)CN2C(=O)COc3ccc(S(=O)(=O)N4CCCCCC4)cc32)cc1 | 9.3% | 1.1% | 16.4µM* | 4.61µM* | -14.0 | 7.0%
CC(C)C(=O)N1CCC1(C)C(=O)Nc1ccccc1OC(F)F (stereo unspecified) | . | 0.0% | -0.9% | ? | 20.8 | 10.8%
CCOc1ccc(NC(=S)N2CCCN(Cc3cccc(Cl)c3)C2)cc1 | -6.4% | ? | ? | ? | -60.7* | -1.4%
COc1ccc(C(=O)COC(=O)c2ccc3c(c2)OCO3)c(OC)c1 | ? | -4.4% | -9.0% | -14.1% | -23.6 | 9.7%
COc1cc(NC(=O)N2CCC(CN3CCc4ccccc4C3)CC2)cc(OC)c1 | . | . | -26.5% | -28.5% | . | .
Cc1c(CCC(=O)NCc2cccc(Cl)c2)c(=O)oc2c(C)c(O)ccc12 | . | . | -15.4% | -2.4% | . | .
Cn1nc(C(=O)NCC2COc3ccccc3O2)c2ccccc2c1=O (stereo unspecified) | -7.5% | -0.3% | 20.6µM* | 23.1µM* | 6.3 | -4.0%
CCO[C@H]1OC(C(=O)N2CCN(C)CC2)=C[C@@H](c2coc3ccccc3c2=O)[C@@H]1CCCO | 2.1% | 7.2% | -0.2% | 2.2% | -0.5 | 10.9%
COc1ccc(NC(=O)CSc2nc3c(oc4ccccc43)c(=O)n2-c2ccc(C)c(C)c2)cc1 | . | . | 0.1% | -4.6% | . | .
COc1ccc(Nc2ncnc3c2nc2n3CCCCC2)cc1 | . | . | ? | -18.6% | . | .
COc1ccc(Oc2ncc3nc(-c4cccs4)c(=O)n(C)c3n2)cc1 | . | . | -2.3% | 2.2% | . | .
